Laboratory results reported in PubChem BioAssay AID1159580 (chemical genetic matrix, 2015).
Hit rate of the full screen: of about 5,500 compounds, about 2,000 (36%) were called active. About 18% were inconclusive and are not listed. No stated cut-off is given here; in the data, active means normalized growth mostly below about 0.91 (no sharp cut-off); inconclusive means no clear call, values can overlap the other calls; inactive means mostly above about 0.92. The list shows a part of the results.

Test: chemical genetic growth profiling, strain panel (AID 1159580);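 further: tested at 20 µM; growth read once vehicle control cultures reached saturation at 30 °C; 1 = growth at the plate median or of vehicle wells; lower values mean less growth of the strain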
Conditions: growth OD

Measured: normalized growth

C[C@H]1[C@H]2CCC3C4CC=C5C[C@@H](N(C)C)CC[C@]5(C)C4CC[C@@]32CN1C (some centres not stated)
inactive: S. cerevisiae deletion strains, locus YJR075W, strain HOC1, hits give low values 0.974 | S. cerevisiae deletion strains, locus YKL009W, strain mrt4, hits give low values 0.985 | S. cerevisiae deletion strains, locus YKL068W, hits give low values 0.989 | S. cerevisiae deletion strains, locus YKL085W, strain MDH1 (second series), hits give low values 0.997 | S. cerevisiae deletion strains, locus YKL085W, strain MDH1, hits give low values 0.997 | S. cerevisiae deletion strains, locus YKL160W, strain elf1, hits give low values 0.995 | S. cerevisiae deletion strains, locus YKL190W, strain CNB1, hits give low values 0.98 | S. cerevisiae deletion strains, locus YKR001C, strain vps1, hits give low values 0.989 | S. cerevisiae deletion strains, locus YKR026C, strain gcn3, hits give low values 0.99 | S. cerevisiae deletion strains, locus YKR091W, strain srl3, hits give low values 0.995 | S. cerevisiae deletion strains, locus YLL001W, strain dnm1, hits give low values 0.98 | S. cerevisiae deletion strains, locus YLL026W, hits give low values 0.987 | S. cerevisiae deletion strains, locus YLL041C, strain sdh2, hits give low values 1 | S. cerevisiae deletion strains, locus YLR027C, strain aat2, hits give low values 0.996 | S. cerevisiae deletion strains, locus YLR039C, strain RIC1, hits give low values 1.01 | S. cerevisiae deletion strains, locus YLR058C, strain SHM2, hits give low values 0.98 | S. cerevisiae deletion strains, locus YLR102C, strain apc9, hits give low values 0.992 | S. cerevisiae deletion strains, locus YLR113W, strain HOG1, hits give low values 1.02 | S. cerevisiae deletion strains, locus YLR221C, strain rsa3, hits give low values 0.997 | S. cerevisiae deletion strains, locus YLR258W, strain gsy2, hits give low values 0.975 | S. cerevisiae deletion strains, locus YLR262C, strain YPT6 (second series), hits give low values 1 | S. cerevisiae deletion strains, locus YLR262C, strain YPT6, hits give low values 0.962 | S. cerevisiae deletion strains, locus YLR268W, strain sec22, hits give low values 1.02 | S. cerevisiae deletion strains, locus YLR320W, strain mms22, hits give low values 0.955 | S. cerevisiae deletion strains, locus YLR330W, strain CHS5, hits give low values 0.992 | S. cerevisiae deletion strains, locus YLR342W, strain FKS1 (second series), hits give low values 0.986 | S. cerevisiae deletion strains, locus YLR342W, strain FKS1, hits give low values 0.991 | S. cerevisiae deletion strains, locus YLR357W, strain rsc2, hits give low values 0.955 | S. cerevisiae deletion strains, locus YLR370C, strain arc18, hits give low values 0.992 | S. cerevisiae deletion strains, locus YLR371W, strain rom2, hits give low values 0.981 | S. cerevisiae deletion strains, locus YLR384C, strain iki3, hits give low values 0.983 | S. cerevisiae deletion strains, locus YLR418C, strain cdc73, hits give low values 0.937 | S. cerevisiae deletion strains, locus YML016C, strain PPZ1, hits give low values 0.993 | S. cerevisiae deletion strains, locus YML032C, strain rad52, hits give low values 0.94 | S. cerevisiae deletion strains, locus YML120C, strain ndi1, hits give low values 1.01 | S. cerevisiae deletion strains, locus YML124C, strain tub3, hits give low values 0.996 | S. cerevisiae deletion strains, locus YMR058W, strain fet3, hits give low values 0.993 | S. cerevisiae deletion strains, locus YMR078C, strain ctf18, hits give low values 0.988 | S. cerevisiae deletion strains, locus YMR125W, strain sto1, hits give low values 0.947 | S. cerevisiae deletion strains, locus YMR129W, hits give low values 0.997 | S. cerevisiae deletion strains, locus YMR205C, strain PFK2, hits give low values 0.935 | S. cerevisiae deletion strains, locus YMR223W, strain ubp8, hits give low values 0.972 | S. cerevisiae deletion strains, locus YMR231W, strain pep5, hits give low values 0.994 | S. cerevisiae deletion strains, locus YMR263W, strain SAP30, hits give low values 0.987 | S. cerevisiae deletion strains, locus YMR307W, strain GAS1, hits give low values 0.874 | S. cerevisiae deletion strains, locus YNL067W, strain RPL9B, hits give low values 0.978 | S. cerevisiae deletion strains, locus YNL071W, strain lat1, hits give low values 0.987 | S. cerevisiae deletion strains, locus YNL128W, strain TEP1, hits give low values 0.981 | S. cerevisiae deletion strains, locus YNL153C, strain GIM3, hits give low values 0.982 | S. cerevisiae deletion strains, locus YNL183C, strain NPR1, hits give low values 0.973 | S. cerevisiae deletion strains, locus YNL209W, strain ssb2, hits give low values 1 | S. cerevisiae deletion strains, locus YNL233W, strain BNI4, hits give low values 1 | S. cerevisiae deletion strains, locus YNL248C, strain rpa49, hits give low values 0.991 | S. cerevisiae deletion strains, locus YNL250W, strain rad50, hits give low values 0.965 | S. cerevisiae deletion strains, locus YNL271C, strain bni1, hits give low values 0.988 | S. cerevisiae deletion strains, locus YNL298W, strain CLA4, hits give low values 0.977 | S. cerevisiae deletion strains, locus YNL307C, strain MCK1, hits give low values 0.988 | S. cerevisiae deletion strains, locus YNL322C, strain KRE1 (second series), hits give low values 0.992 | S. cerevisiae deletion strains, locus YNL322C, strain KRE1, hits give low values 0.994 | S. cerevisiae deletion strains, locus YNR049C, strain mso1, hits give low values 0.997 | S. cerevisiae deletion strains, locus YNR052C, strain pop2, hits give low values 0.978 | S. cerevisiae deletion strains, locus YOL006C, strain TOP1, hits give low values 0.991 | S. cerevisiae deletion strains, locus YOL012C, strain htz1 0.864 | S. cerevisiae deletion strains, locus YOL147C, strain pex11, hits give low values 0.991 | S. cerevisiae deletion strains, locus YOR001W, strain rrp6, hits give low values 1.02 | S. cerevisiae deletion strains, locus YOR061W, strain CKA2, hits give low values 0.96 | S. cerevisiae deletion strains, locus YOR069W, strain VPS5, hits give low values 1 | S. cerevisiae deletion strains, locus YOR070C, strain gyp1, hits give low values 0.993 | S. cerevisiae deletion strains, locus YOR080W, strain dia2, hits give low values 0.978 | S. cerevisiae deletion strains, locus YOR083W, strain WHI5, hits give low values 1 | S. cerevisiae deletion strains, locus YOR106W, strain vam3, hits give low values 1 | S. cerevisiae deletion strains, locus YOR136W, strain idh2, hits give low values 0.991 | S. cerevisiae deletion strains, locus YOR144C, strain elg1, hits give low values 0.991 | S. cerevisiae deletion strains, locus YOR184W, strain ser1, hits give low values 0.963 | S. cerevisiae deletion strains, locus YOR231W, strain MKK1, hits give low values 1.01 | S. cerevisiae deletion strains, locus YOR265W, strain rbl2, hits give low values 0.991 | S. cerevisiae deletion strains, locus YOR270C, strain vph1, hits give low values 1 | S. cerevisiae deletion strains, locus YOR290C, strain snf2, hits give low values 0.96 | S. cerevisiae deletion strains, locus YOR316C, strain cot1, hits give low values 0.989 | S. cerevisiae deletion strains, locus YPL051W, strain arl3, hits give low values 1 | S. cerevisiae deletion strains, locus YPL055C, strain LGE1, hits give low values 0.952 | S. cerevisiae deletion strains, locus YPL078C, strain atp4, hits give low values 1.01 | S. cerevisiae deletion strains, locus YPL106C, strain sse1, hits give low values 0.977 | S. cerevisiae deletion strains, locus YPL240C, strain hsp82, hits give low values 0.993 | S. cerevisiae deletion strains, locus YPL241C, strain CIN2, hits give low values 0.994 | S. cerevisiae deletion strains, locus YPL256C, strain CLN2, hits give low values 1.01 | S. cerevisiae deletion strains, locus YPR119W, strain clb2, hits give low values 1.01 | S. cerevisiae deletion strains, locus YPR141C, strain kar3, hits give low values 0.98 | S. cerevisiae deletion strains, locus YPR163C, strain tif3, hits give low values 0.986 | S. cerevisiae deletion strains, locus YPR167C, strain met16, hits give low values 0.987 | S. cerevisiae deletion strains, strain wtn01, hits give low values 1.02 | S. cerevisiae strains, strain wild type, hits give low values 0.981
